Legend:
Assay in all cases: DAPPL (digital affinity profiling via proximity ligation, sequencing); 10 mM Tris-HCl pH 7.5, 50 mM NaCl, 1 mM DTT, 4% glycerol, room temperature, 30 min; GST-TFs on glutathione beads, 16-mer random dsDNA library, 0.1% formaldehyde crosslink after washing; high values mean tight binding
[1] = target: T1, FLI1 (Homo sapiens, UniProt Q01543 1-452); conditions: protein: recombinant; tags: N-terminal GST; dsDNA, one strand shown
T1 sequence: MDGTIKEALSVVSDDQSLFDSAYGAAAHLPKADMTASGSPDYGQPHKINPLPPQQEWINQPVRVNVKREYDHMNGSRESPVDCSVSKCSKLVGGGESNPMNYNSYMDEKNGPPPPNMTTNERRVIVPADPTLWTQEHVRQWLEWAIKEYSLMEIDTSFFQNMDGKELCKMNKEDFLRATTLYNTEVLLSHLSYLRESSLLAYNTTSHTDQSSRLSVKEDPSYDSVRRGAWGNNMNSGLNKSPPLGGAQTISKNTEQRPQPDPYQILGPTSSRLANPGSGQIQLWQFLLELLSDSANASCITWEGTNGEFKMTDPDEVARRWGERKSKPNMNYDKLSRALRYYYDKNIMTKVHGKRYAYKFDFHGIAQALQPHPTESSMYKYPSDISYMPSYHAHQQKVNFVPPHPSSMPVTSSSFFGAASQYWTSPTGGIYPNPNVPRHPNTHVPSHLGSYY
How it was run: (§1)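 GST fusions of human transcription factors were expressed in yeast and captured with glutathione beads. Once given DNA barcodes and pooled alongside a tag-only sample, they were incubated for 30 min at room temperature with 200 nmole of a random double-stranded 16-mer DNA library in Tris/NaCl/DTT/glycerol buffer, then washed, crosslinked (0.1% formaldehyde), proximity-ligated, PCR-amplified and sequenced on an Illumina NextSeq500. The binding signal of each hexamer is its read frequency for a factor divided by its frequency for the tag-only sample.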

[2] = target: T2, ELK1 (Homo sapiens, UniProt P19419 1-428); conditions: protein: recombinant; tags: N-terminal GST; dsDNA, one strand shown
T2 sequence: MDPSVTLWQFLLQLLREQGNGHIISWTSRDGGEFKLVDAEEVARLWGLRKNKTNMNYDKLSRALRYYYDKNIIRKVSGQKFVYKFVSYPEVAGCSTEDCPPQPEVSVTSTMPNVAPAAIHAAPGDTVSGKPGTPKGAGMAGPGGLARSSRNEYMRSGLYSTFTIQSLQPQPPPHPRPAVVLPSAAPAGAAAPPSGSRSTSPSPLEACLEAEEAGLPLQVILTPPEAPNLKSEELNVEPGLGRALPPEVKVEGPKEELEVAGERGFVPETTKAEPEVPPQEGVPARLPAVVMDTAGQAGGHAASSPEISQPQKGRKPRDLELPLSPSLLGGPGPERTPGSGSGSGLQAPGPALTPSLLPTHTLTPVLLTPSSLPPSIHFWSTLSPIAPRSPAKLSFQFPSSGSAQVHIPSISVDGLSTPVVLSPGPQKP
How it was run: as §1

[3] = target: T3, GABPA (Homo sapiens, UniProt Q06546 1-454); conditions: protein: recombinant; tags: N-terminal GST; dsDNA, one strand shown
T3 sequence: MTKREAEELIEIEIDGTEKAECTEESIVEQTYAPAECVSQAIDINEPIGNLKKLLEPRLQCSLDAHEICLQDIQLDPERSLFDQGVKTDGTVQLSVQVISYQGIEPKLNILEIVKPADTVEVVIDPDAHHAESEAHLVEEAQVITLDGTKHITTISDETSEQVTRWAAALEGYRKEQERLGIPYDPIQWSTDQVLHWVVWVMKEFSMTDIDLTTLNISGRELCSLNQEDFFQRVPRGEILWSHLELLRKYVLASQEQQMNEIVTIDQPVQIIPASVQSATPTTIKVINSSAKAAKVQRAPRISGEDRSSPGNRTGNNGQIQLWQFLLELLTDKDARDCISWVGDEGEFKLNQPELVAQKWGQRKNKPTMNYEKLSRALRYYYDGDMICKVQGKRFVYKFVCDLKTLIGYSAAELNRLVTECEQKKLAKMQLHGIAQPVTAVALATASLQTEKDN
How it was run: as §1

[4] = target: T4, ERG (Homo sapiens, UniProt P11308 1-479); conditions: protein: recombinant; tags: N-terminal GST; dsDNA, one strand shown
T4 sequence: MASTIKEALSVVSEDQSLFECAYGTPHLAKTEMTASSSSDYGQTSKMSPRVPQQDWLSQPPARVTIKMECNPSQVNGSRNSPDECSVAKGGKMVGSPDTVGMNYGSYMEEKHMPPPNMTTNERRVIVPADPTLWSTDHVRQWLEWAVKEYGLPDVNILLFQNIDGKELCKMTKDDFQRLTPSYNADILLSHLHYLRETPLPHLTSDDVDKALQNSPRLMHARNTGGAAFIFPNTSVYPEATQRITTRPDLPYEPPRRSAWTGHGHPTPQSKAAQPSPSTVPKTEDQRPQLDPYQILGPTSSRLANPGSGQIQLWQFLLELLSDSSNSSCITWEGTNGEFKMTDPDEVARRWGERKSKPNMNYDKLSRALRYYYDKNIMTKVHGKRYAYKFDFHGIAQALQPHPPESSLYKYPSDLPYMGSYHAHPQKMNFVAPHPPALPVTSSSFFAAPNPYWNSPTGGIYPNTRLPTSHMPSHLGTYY
How it was run: as §1

[5] = target: ELF1 (Homo sapiens, UniProt P32519 1-619); conditions: protein: recombinant; tags: N-terminal GST; dsDNA, one strand shown
Sequence of ELF1 (P32519 whole entry): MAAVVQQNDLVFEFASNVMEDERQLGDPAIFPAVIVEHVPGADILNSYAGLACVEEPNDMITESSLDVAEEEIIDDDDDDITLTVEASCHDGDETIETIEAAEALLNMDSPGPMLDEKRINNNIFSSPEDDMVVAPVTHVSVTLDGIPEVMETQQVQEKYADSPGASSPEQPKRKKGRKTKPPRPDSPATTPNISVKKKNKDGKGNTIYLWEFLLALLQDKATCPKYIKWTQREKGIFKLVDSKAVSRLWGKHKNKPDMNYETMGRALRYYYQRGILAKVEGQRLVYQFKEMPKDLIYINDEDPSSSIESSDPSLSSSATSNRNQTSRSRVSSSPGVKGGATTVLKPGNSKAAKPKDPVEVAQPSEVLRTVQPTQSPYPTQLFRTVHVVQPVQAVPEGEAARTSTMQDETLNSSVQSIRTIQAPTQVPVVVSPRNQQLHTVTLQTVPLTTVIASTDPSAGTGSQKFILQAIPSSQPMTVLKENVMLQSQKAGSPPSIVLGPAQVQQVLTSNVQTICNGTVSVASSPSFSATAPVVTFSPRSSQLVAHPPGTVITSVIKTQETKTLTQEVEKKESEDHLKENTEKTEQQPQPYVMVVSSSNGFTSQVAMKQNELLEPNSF
How it was run: as §1

[6] = target: T5, EHF (Homo sapiens, UniProt Q9NZC4 1-300); conditions: protein: recombinant; tags: N-terminal GST; dsDNA, one strand shown
T5 sequence: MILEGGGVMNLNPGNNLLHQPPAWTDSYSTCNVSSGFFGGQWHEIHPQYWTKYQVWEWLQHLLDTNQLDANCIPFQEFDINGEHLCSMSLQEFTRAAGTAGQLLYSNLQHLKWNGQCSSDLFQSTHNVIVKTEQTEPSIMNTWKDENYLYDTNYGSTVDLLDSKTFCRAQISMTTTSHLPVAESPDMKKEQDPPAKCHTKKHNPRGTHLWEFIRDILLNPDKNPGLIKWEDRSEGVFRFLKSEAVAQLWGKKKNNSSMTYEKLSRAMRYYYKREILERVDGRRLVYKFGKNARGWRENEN
How it was run: as §1

[7] = target: SPI1 (Homo sapiens, UniProt P17947 1-270); conditions: protein: recombinant; tags: N-terminal GST; dsDNA, one strand shown
How it was run: as §1

[8] = target: SPIB (Homo sapiens, UniProt Q01892 1-262); conditions: protein: recombinant; tags: N-terminal GST; dsDNA, one strand shown
Sequence of SPIB (Q01892 whole entry): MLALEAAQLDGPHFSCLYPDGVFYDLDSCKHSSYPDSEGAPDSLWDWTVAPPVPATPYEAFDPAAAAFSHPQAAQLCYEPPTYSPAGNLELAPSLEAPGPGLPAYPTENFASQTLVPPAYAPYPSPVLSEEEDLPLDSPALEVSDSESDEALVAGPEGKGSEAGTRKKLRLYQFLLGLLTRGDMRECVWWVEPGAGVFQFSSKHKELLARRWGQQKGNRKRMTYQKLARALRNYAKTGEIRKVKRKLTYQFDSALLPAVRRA
How it was run: as §1

[9] = target: T6, ELK3 (Homo sapiens, UniProt P41970 1-407); conditions: protein: recombinant; tags: N-terminal GST; dsDNA, one strand shown
T6 sequence: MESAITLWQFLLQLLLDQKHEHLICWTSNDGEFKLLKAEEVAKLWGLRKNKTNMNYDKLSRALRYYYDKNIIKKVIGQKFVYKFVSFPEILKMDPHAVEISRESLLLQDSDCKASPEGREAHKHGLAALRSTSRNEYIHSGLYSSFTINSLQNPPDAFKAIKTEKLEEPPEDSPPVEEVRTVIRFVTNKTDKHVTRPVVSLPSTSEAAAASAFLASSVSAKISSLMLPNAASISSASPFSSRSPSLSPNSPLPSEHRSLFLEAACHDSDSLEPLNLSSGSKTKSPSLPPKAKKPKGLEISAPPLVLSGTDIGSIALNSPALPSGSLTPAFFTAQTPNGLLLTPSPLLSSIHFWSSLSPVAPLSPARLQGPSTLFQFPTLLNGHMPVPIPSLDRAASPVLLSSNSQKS
How it was run: as §1

[10] = target: T7, FEV (Homo sapiens, UniProt Q99581 1-238); conditions: protein: recombinant; tags: N-terminal GST; dsDNA, one strand shown
T7 sequence: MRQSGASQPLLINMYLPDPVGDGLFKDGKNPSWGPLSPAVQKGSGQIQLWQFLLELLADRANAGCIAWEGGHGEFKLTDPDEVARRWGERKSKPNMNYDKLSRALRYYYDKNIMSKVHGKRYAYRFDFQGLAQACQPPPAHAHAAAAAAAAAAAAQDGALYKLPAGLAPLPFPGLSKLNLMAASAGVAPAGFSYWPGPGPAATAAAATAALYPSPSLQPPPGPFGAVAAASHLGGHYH
How it was run: as §1

[11] = target: ETV5 (Homo sapiens, UniProt P41161 1-510); conditions: protein: recombinant; tags: N-terminal GST; dsDNA, one strand shown
Sequence of ETV5 (P41161 whole entry): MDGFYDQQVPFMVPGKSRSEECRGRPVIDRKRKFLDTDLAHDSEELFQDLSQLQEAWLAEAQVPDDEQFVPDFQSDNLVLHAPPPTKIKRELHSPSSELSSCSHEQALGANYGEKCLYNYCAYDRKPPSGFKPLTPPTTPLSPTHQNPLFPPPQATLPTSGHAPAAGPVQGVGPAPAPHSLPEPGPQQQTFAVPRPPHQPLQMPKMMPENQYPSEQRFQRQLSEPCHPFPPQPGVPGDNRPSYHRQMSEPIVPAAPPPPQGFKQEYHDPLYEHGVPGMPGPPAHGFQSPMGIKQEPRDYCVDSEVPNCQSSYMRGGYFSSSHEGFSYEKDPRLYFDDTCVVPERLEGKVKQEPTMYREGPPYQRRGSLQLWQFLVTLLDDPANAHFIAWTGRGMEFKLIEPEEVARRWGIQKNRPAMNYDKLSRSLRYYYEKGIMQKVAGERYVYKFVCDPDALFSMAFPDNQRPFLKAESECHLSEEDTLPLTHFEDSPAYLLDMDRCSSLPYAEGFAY
How it was run: as §1

[12] = target: HSF1 (Homo sapiens, UniProt Q00613 1-529); conditions: protein: recombinant; tags: N-terminal GST; chain copies: 3; dsDNA, one strand shown
Sequence of HSF1 (Q00613 whole entry): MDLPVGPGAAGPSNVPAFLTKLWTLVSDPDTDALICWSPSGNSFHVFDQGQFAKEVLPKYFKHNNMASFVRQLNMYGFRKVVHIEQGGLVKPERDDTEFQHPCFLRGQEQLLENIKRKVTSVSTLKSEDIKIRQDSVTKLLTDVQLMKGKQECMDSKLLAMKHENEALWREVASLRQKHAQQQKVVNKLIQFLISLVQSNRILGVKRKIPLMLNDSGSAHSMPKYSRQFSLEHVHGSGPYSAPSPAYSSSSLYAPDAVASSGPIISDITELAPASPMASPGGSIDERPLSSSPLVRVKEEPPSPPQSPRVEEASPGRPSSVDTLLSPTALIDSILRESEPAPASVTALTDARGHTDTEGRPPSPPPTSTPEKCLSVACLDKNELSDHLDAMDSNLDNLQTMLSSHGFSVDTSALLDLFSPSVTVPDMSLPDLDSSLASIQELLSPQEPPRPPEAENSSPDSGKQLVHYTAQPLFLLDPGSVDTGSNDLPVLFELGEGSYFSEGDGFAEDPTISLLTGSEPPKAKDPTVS
How it was run: as §1

[13] = target: T8, SPIC (Homo sapiens, UniProt Q8N5J4 1-248); conditions: protein: recombinant; tags: N-terminal GST; dsDNA, one strand shown
T8 sequence: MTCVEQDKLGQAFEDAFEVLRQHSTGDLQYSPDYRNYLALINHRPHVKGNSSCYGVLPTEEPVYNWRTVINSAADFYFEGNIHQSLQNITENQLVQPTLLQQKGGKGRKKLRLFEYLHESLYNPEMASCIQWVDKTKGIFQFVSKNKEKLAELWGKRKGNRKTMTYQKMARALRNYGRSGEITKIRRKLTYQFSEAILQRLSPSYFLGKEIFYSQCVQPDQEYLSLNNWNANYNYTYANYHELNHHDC
How it was run: as §1

[14] = target: ELF4 (Homo sapiens, UniProt Q99607 1-663); conditions: protein: recombinant; tags: N-terminal GST; dsDNA, one strand shown
Sequence of ELF4 (Q99607 whole entry): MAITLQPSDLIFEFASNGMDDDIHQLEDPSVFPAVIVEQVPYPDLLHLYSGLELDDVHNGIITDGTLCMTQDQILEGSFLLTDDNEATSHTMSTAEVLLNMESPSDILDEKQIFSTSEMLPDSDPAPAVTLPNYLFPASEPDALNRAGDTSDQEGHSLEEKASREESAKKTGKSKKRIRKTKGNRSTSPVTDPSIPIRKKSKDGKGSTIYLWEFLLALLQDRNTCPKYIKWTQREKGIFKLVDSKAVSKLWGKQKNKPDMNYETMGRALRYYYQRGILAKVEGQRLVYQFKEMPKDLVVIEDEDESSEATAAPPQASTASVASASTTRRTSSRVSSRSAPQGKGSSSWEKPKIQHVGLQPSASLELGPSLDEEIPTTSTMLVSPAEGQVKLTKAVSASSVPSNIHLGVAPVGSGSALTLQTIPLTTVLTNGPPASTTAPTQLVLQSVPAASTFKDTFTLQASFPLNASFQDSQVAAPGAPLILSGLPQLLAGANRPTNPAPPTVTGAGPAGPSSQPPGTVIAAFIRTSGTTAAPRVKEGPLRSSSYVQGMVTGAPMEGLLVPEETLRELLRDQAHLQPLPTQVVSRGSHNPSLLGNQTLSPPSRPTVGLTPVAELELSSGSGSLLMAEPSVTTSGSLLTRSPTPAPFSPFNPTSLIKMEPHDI
How it was run: as §1

[15] = target: T9, ELK4 (Homo sapiens, UniProt P28324-2 1-405); conditions: protein: recombinant; tags: N-terminal GST; dsDNA, one strand shown
T9 sequence: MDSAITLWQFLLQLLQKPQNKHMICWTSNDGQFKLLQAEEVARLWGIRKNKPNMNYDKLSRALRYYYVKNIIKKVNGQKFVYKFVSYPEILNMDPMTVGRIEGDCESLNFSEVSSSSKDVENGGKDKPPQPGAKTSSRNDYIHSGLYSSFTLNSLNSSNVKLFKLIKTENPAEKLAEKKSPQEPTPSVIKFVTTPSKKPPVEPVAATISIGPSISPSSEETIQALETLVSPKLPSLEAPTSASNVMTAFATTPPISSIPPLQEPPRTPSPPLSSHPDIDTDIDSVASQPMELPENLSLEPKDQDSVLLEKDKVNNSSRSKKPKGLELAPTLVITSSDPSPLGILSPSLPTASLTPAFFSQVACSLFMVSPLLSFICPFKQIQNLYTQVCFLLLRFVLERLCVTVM
How it was run: as §1

[16] = target: T10, ETV2 (Homo sapiens, UniProt O00321 1-342); conditions: protein: recombinant; tags: N-terminal GST; dsDNA, one strand shown
T10 sequence: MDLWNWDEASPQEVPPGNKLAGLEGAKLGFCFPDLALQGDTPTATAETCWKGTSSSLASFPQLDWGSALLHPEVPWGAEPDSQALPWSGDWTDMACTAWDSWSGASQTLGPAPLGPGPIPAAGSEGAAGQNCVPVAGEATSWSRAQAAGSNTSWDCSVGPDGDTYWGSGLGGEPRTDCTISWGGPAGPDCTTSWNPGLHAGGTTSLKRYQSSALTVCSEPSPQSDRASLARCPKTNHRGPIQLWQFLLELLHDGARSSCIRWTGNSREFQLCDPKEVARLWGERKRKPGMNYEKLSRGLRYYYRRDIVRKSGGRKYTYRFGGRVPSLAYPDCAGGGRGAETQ
How it was run: as §1

[17] = target: T11, ELF3 (Homo sapiens, UniProt P78545 1-371); conditions: protein: recombinant; tags: N-terminal GST; dsDNA, one strand shown
T11 sequence: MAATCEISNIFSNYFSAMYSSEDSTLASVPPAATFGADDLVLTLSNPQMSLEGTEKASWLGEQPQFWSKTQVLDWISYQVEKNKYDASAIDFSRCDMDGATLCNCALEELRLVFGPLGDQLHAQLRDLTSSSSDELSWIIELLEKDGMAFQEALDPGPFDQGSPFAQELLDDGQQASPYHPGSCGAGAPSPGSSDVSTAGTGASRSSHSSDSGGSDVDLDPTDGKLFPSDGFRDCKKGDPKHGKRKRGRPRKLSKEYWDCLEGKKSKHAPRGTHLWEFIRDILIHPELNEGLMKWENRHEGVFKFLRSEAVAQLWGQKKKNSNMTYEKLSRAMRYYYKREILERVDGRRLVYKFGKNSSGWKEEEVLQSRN
How it was run: as §1

[18] = target: CRX (Homo sapiens, UniProt O43186 1-299); conditions: protein: recombinant; tags: N-terminal GST; dsDNA, one strand shown
Sequence of CRX (O43186 whole entry): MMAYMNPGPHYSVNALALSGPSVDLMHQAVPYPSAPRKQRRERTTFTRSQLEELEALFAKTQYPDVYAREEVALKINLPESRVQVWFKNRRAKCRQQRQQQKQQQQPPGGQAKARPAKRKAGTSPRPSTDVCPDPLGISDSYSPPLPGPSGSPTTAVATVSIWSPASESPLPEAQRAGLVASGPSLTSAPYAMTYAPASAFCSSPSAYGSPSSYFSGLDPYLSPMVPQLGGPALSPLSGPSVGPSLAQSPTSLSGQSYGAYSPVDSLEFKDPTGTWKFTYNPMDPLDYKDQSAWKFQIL
How it was run: as §1

[19] = target: ETV1 (Homo sapiens, UniProt P50549 1-477); conditions: protein: recombinant; tags: N-terminal GST; dsDNA, one strand shown
Sequence of ETV1 (P50549 whole entry): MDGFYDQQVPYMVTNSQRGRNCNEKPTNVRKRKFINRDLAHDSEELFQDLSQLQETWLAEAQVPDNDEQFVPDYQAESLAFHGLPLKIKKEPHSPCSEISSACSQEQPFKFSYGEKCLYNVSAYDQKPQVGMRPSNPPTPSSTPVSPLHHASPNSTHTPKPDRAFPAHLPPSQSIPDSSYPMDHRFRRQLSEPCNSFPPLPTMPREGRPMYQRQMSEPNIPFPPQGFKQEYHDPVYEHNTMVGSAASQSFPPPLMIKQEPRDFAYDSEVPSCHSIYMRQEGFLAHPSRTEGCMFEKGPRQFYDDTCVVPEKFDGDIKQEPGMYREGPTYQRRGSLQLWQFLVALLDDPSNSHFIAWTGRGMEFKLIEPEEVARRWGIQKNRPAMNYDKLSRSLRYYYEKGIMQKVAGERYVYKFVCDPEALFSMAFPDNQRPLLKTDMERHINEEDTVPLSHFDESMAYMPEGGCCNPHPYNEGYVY
How it was run: as §1

CTCCAA
binding signal [1]: 1.23 fold enrichment (6-mer frequency, TF over GST control) | binding signal [2]: 1.41 fold enrichment (6-mer frequency, TF over GST control) | binding signal [3]: 1.4 fold enrichment (6-mer frequency, TF over GST control) | binding signal [4]: 1.32 fold enrichment (6-mer frequency, TF over GST control) | binding signal [5]: 1.3 fold enrichment (6-mer frequency, TF over GST control) | binding signal [6]: 1.26 fold enrichment (6-mer frequency, TF over GST control) | binding signal [7]: 1.29 fold enrichment (6-mer frequency, TF over GST control) | binding signal [8]: 1.31 fold enrichment (6-mer frequency, TF over GST control) | binding signal [9]: 1.25 fold enrichment (6-mer frequency, TF over GST control) | binding signal [10]: 1.29 fold enrichment (6-mer frequency, TF over GST control) | binding signal [11]: 1.3 fold enrichment (6-mer frequency, TF over GST control) | binding signal [12]: 1.31 fold enrichment (6-mer frequency, TF over GST control) | binding signal [13]: 1.35 fold enrichment (6-mer frequency, TF over GST control) | binding signal [14]: 1.38 fold enrichment (6-mer frequency, TF over GST control) | binding signal [15]: 1.23 fold enrichment (6-mer frequency, TF over GST control) | binding signal [16]: 1.36 fold enrichment (6-mer frequency, TF over GST control) | binding signal [17]: 1.32 fold enrichment (6-mer frequency, TF over GST control) | binding signal [18]: 1.14 fold enrichment (6-mer frequency, TF over GST control) | binding signal [19]: 1.33 fold enrichment (6-mer frequency, TF over GST control)
